SARS PLpro yeast-1: blocks SARS-CoV papain-like protease in a yeast assay; S. cerevisiae expressing SARS-CoV PLpro, growth rescue; Potency, µM (highest dose often 32.9 µM), hits mostly activators; 330,000 compounds, 0.19% hits; AID 485353; further: nearly all actives have a fitted effect of over 55% in size
NS1 inh: influenza NS1 inhibition | Potency, µM (series often up to 46.1 µM) | 270,000 compounds, 0.4% hits | AID 2326; further: actives are rising curves; nearly all actives have a fitted effect of over 50% in size
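Compounds were scored for reversing the slow growth caused by influenza A NS1 in S. cerevisiae, measured by optical density at 600 nm. Assay medium contained 2% galactose at pH 6.0; NS1-free yeast of the same strain were the positive control.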
Shiga toxin inh: blocks Shiga toxin action in Vero cells | Vero cells, Shiga toxin protein synthesis inhibition reporter | inhibition, % at 38.7 µM | 290,000 compounds, 9.2% hits | AID 2315; in the data active means inhibition mostly above about 28%, no sharp cut-off; inactive means mostly below about 43%
Cycloheximide cs: counter-screen for Shiga toxin inhibitors: cycloheximide protein synthesis inhibition; cell reporter, cycloheximide protein synthesis inhibition counterscreen; max response, %; 300,000 compounds, 12% hits; AID 2314; in the data active means max response mostly above about 13%, no sharp cut-off; inactive means mostly below about 14%; further: read at 38.3 µM for the half of the compounds with a filed dose
SARS PLpro yeast-2: Rescues yeast growth by inhibiting SARS-CoV PLpro. shares compounds with SARS PLpro yeast-1. yeast expressing SARS-CoV PLpro, growth phenotype rescue. calls only. 1,000 compounds, 19% hits; call rule not given here
Large screens that a line does not name were inactive (follow-up assays come after a bar, where shown); ! = a repeat was not active. Hits are enriched below; roughly 12% of the tested compounds scored in any of these assays. Unless noted, the call rests on the fitted dose curve.

Clc1ccccc1Cc1noc(CN2CCCCC2c2ccccn2)n1 (centres undefined)	none
Cc1ccc(N=C2NC(=O)/C(=C\c3ccsc3)S2)c(C)c1	none
O=C(C1=C(O)C(=O)N(CCCN2CCOCC2)C1c1ccncc1)c1cc2ccccc2o1 (centres undefined)	SARS PLpro yeast-1 13µM | SARS PLpro yeast-2 active
Cc1ccc(NC2CCCN(C(=O)c3cccs3)C2)cc1C (centres undefined)	none
CC(=O)Nc1ccc(S(=O)(=O)NCCSCc2ccccc2Cl)cc1	none
COc1cccc(/C=N/Nc2ncnc(Cl)c2N)c1O	SARS PLpro yeast-1 4.5µM, Shiga toxin inh 40, Cycloheximide cs 55 | SARS PLpro yeast-2 inactive
CC(C)(C)n1ncc(Oc2ccccc2[N+](=O)[O-])c(Cl)c1=O	SARS PLpro yeast-1 inconclusive | SARS PLpro yeast-2 inactive
COc1ccc(C)cc1NC(=O)CC(NC(C)=O)c1ccccc1 (centres undefined)	none (no result: NS1 inh)
COc1ccc(C(=O)/C=C/c2ccc(OC)c(CN3CCOCC3)c2)cc1	none
Nc1ccc2oc(-c3ccccc3Cl)nc2c1	SARS PLpro yeast-1 14.1µM, NS1 inh inconclusive, Shiga toxin inh 36.1, Cycloheximide cs 20.6 | SARS PLpro yeast-2 inactive
CN(C)c1ccc(-c2nc3ccccn3c2/N=C/c2ccc(Br)cc2)cc1	Cycloheximide cs 46 (no result: SARS PLpro yeast-1) | SARS PLpro yeast-2 inactive
CN1CCN(CCC(=O)Nc2ccc(C3CCCC3)cc2)CC1	none
NS(=O)(=O)c1ccc(CCNC(=O)CSc2nc3ccccc3c(=O)n2CC2CCCO2)cc1 (centres undefined)	none
CCOc1ccc(NC(=O)CN(C)C(=O)c2c(C)nn(-c3ccc(F)cc3)c2Cl)cc1OCC	SARS PLpro yeast-1 inconclusive (no result: NS1 inh, Shiga toxin inh, Cycloheximide cs) | SARS PLpro yeast-2 inactive
Cc1ccccc1OCc1n[nH]c(=S)n1Cc1ccccc1	SARS PLpro yeast-1 inconclusive | SARS PLpro yeast-2 inconclusive
CCc1ccccc1NC(=O)CN1CCN(C(=O)c2ccc(OCc3cn4ccccc4n3)cc2)CC1	SARS PLpro yeast-1 inconclusive (no result: NS1 inh, Shiga toxin inh, Cycloheximide cs) | SARS PLpro yeast-2 inactive
CC(=O)Nc1ccc(C=NNc2ccc([N+](=O)[O-])cc2S(=O)(=O)Nc2ccccc2C(=O)O)cc1	none (no result: NS1 inh, Shiga toxin inh, Cycloheximide cs)
COc1ccccc1-c1noc2ncnc(Nc3cccc(C)c3C)c12	none
COc1ccccc1CNC(=O)COC(=O)C1CC1	none (no result: NS1 inh, Shiga toxin inh, Cycloheximide cs)
COc1ccc(-n2nc(C(=O)NCC(=O)NCCc3ccc(OC)c(OC)c3)c3ccccc3c2=O)cc1Cl	none
O=S(=O)(NCCc1csc(-c2cccnc2)n1)c1ccc2c(c1)OCCO2	SARS PLpro yeast-1 inconclusive | SARS PLpro yeast-2 inactive
CC(C)(C)C(=O)N1CCN(c2ccc(NC(=O)c3ccco3)cc2)CC1	none
O=C(NCCCc1ccccc1)c1ccc(CS(=O)Cc2ccc(Cl)cc2)o1 (centres undefined)	none
Cc1ccc2[nH]cc(C(=O)CCl)c2c1	none (no result: SARS PLpro yeast-1) | SARS PLpro yeast-2 inactive
N#Cc1c(N2CCN(C(=O)c3ccccc3Cl)CC2)nc(-c2ccccc2)c2c1CCCC2	SARS PLpro yeast-1 3.5µM | SARS PLpro yeast-2 inactive
COc1ccc(NC(=O)CSCC(=O)N(C)Cc2ccc3c(c2)OCCO3)cc1	none (no result: NS1 inh, Shiga toxin inh, Cycloheximide cs)
CCOC(=O)c1cc(S(=O)(=O)NCC2CCN(Cc3cccc(C)c3)CC2)cn1C	none
COc1cccc(-c2csc(NNC(=O)c3cccs3)n2)c1	NS1 inh inconclusive
Cc1ccccc1OCC(=O)N/N=C/C=C/c1ccccc1	none (no result: NS1 inh)
CC(=O)Nc1ccccc1NC(=O)c1ccccc1	none
CC(NC(=O)c1ccc(N(C)C)cc1)C1CC2CCC1C2 (centres undefined)	SARS PLpro yeast-1 22µM, Cycloheximide cs 14 | SARS PLpro yeast-2 inactive
O=C(Nc1cccc(-c2nc3ccccc3[nH]2)c1)c1ccccn1	none
CCN(Cc1ccncc1)C(=O)CSc1ccc2ccccc2c1	none (no result: NS1 inh)
O=C(c1ccc(-n2cncn2)c([N+](=O)[O-])c1)N1CCN(S(=O)(=O)c2ccc(F)c(F)c2)CC1	none (no result: NS1 inh, Shiga toxin inh, Cycloheximide cs)
O=C(Cc1csc(N2CCOCC2)n1)N/N=C/c1ccc(O)c(O)c1O	SARS PLpro yeast-1 10µM (no result: NS1 inh) | SARS PLpro yeast-2 inactive
O=C(O)c1nn2cc(CCO)cnc2c1Cl	none
O=C(N/N=C/c1sc2ccccc2c1O)c1ccccc1	SARS PLpro yeast-1 3.98µM, Shiga toxin inh 60.6, Cycloheximide cs 50.1 | SARS PLpro yeast-2 inactive
CC(=O)NC(C)c1cc(Cl)c2cccnc2c1O (centres undefined)	SARS PLpro yeast-1 inconclusive (no result: NS1 inh, Shiga toxin inh, Cycloheximide cs) | SARS PLpro yeast-2 inactive
CC1(CC(=O)O)O[C@H]2CCCCC[C@H]2O1 (some centres undefined) (tested in a mixture with another compound)	none (no result: SARS PLpro yeast-1, Shiga toxin inh, Cycloheximide cs)
CC(=O)Nc1ccc(S(=O)(=O)N(C)CC(=O)OCC(=O)NC(C)C23CC4CC(CC(C4)C2)C3)cc1 (centres undefined)	SARS PLpro yeast-1 inconclusive | SARS PLpro yeast-2 inactive
CNc1c(NS(=O)(=O)c2cc(NC(C)=O)ccc2C)c(=O)oc2ccccc12	none
O=C(CN1C(=O)C2C3C=CC(C3)C2C1=O)NCc1ccccc1 (centres undefined)	SARS PLpro yeast-1 inconclusive | SARS PLpro yeast-2 inactive
O=C(Nc1ccccc1)N1CCCC(c2nc(-c3cccs3)no2)C1 (centres undefined)	SARS PLpro yeast-1 16µM, Shiga toxin inh 80, Cycloheximide cs 19 | SARS PLpro yeast-2 inactive
CC(C)(C)C(=O)COC(=O)c1cc(-c2cccnc2)nc2ccccc12	none (no result: NS1 inh)
CC1CCCC(C)N1C(=O)CSc1ccc(-c2ccc3c(c2)OCCO3)nn1 (centres undefined)	none
CN(C)C1CCN(Cc2cc(COCc3ccccc3)c3cccnc3c2O)C1 (centres undefined)	SARS PLpro yeast-1 10µM! (no result: NS1 inh, Shiga toxin inh, Cycloheximide cs) | SARS PLpro yeast-2 inconclusive
CCCCCN(C(=O)NC(=O)Nc1ccc(C)cc1)S(=O)(=O)c1ccccc1	SARS PLpro yeast-1 3.2µM, Cycloheximide cs 20 | SARS PLpro yeast-2 inactive
COCC(C)n1c(C)cc(C(=O)COC(=O)c2ccc3c(c2)NC(=O)CS3)c1C (centres undefined)	none
CNC(=O)NC1CCCc2ccccc21 (centres undefined)	SARS PLpro yeast-1 inconclusive | SARS PLpro yeast-2 inactive
Cc1ccccc1OCCOC(=O)c1cc(S(=O)(=O)N2CCCCC2)ccc1N1CCOCC1	SARS PLpro yeast-1 10µM (no result: NS1 inh, Shiga toxin inh, Cycloheximide cs) | SARS PLpro yeast-2 inconclusive
CC(=O)c1ccc(N(C)C)cc1	SARS PLpro yeast-1 2.82µM | SARS PLpro yeast-2 inactive
CCN(C[C@H]1N[C@@](CC)(C(=O)OC)[C@H]2C(=O)N(C)C(=O)[C@@H]12)C(=O)c1ccc(C(C)(C)C)cc1	none (no result: NS1 inh, Shiga toxin inh, Cycloheximide cs)
O=C(C1=NOC(CNc2ncc(C(F)(F)F)cc2Cl)C1)N1CCOCC1 (centres undefined)	none
COC(=O)Cc1c[nH]c2cccc(OCC(O)CN(Cc3ccccc3)C(C)C)c12 (centres undefined)	SARS PLpro yeast-1 inconclusive | SARS PLpro yeast-2 inactive
O=C(c1cc(COc2c(F)cccc2F)on1)N1CCC(c2ccncc2)CC1	none
Cc1ccccc1C(=O)/C(C#N)=N/Nc1c(C)n(C)n(-c2ccccc2)c1=O	SARS PLpro yeast-1 20µM | SARS PLpro yeast-2 inactive
CCOC(=O)c1c(-c2ccc(OC)cc2)csc1/N=C/C1=C(O)CCCC1=O	SARS PLpro yeast-1 inconclusive | SARS PLpro yeast-2 inactive
COc1ccc(C(NC(C)=O)c2ccc3cccnc3c2O)c(OC)c1 (centres undefined)	SARS PLpro yeast-1 2.24µM | SARS PLpro yeast-2 active
N/C(=N\OC(=O)COc1cc(Cl)c(Cl)cc1Cl)c1ccncc1	none (no result: NS1 inh)
